# An excerpt weighted towards active compounds, which were near 11% of everything screened.
# G9a block: G9a (human) methyltransferase inhibition; actives 8.8% (n = 350,000); AID 504332; G9a H3K9 monomethylation, AlphaScreen, 2 h; Potency, µM (series often up to 102 µM), for inactives: top-dose activity, negative = inhibition, most hits filed as inhibitors; Q96KQ7; note: % is set by controls: 0 for no effect and ±100 for the full control effect; nearly all actives have a fitted effect of over 75% in size
# Target sequence (Q96KQ7 913-1193 limits assumed): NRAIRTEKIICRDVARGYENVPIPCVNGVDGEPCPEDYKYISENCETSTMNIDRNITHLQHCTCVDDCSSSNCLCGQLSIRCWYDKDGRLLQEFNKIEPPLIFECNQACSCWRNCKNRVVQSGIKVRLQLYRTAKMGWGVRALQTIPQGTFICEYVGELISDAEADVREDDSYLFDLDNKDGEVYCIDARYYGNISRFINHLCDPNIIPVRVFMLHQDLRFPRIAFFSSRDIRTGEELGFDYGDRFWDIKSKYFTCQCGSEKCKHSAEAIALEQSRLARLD
#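 Readings reflect AlphaScreen signal from monomethyl-H3K9 antibody detection. HMT at 20 nM; substrate b-H3K9 500 nM; cofactor SAM 20 uM; 2 h RT reaction; compounds tested as titrations in qHTS with 15 min preincubation.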
# JMJD2A Tudor: blocks the human JMJD2A Tudor domain | O75164 | AlphaScreen JMJD2A-Tudor / H3K4me3 peptide binding | Potency, µM (series often up to 114 µM), inactives show at the highest dose activity change, negative = inhibition, hits mostly inhibitors | actives 4.4% (n = 390,000) | AID 504339; note: % is set by controls: 0 for no effect and ±100 for the full control effect; nearly all actives have a fitted effect of over 50% in size
# BAZ2B inh: inhibitors of human BAZ2B bromodomain; AlphaScreen BAZ2B-H3K14Ac peptide displacement; Potency, µM (top dose mostly 114 µM), without a hit: top-dose activity change, negative = inhibition, most hits filed as inhibitors; AID 504333; actives 4.4% (n = 360,000); note: % is set by controls: 0 for no effect and ±100 for the full control effect; nearly all actives have a fitted effect of over 60% in size
#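 In this displacement format the biotinylated H3(5-23) peptide acetylated at Lys14 serves as ligand at 50 nM, with BAZ2B at 50 nM in PBS pH 7.4 containing 0.01% Tween-20. Donor and acceptor beads are 10 ug/mL final.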
# VDR inh: vitamin D3 receptor (human) inhibition; VDR-SRC2-3 peptide fluorescence polarization, 2 h; AID 504847; P11473; actives 0.93% (n = 400,000); Potency, µM, for the others: max response, negative = inhibition, hits mostly inhibitors; note: % is set by controls: 0 for no effect and ±100 for the full control effect
#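 Fluorescence polarization assay of small-molecule disruption of VDR binding to coregulator peptide SRC2-3. Compounds and controls pin-transferred, then read after 2 h incubation at ambient room temperature.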
# PLK1 PBD inh: PLK1 (human) polo-box domain binding inhibition. P53350. Plk1 PBD binding of FITC phosphopeptide, fluorescence polarization. Potency, µM, inactives show max response, negative = inhibition, hits mostly inhibitors. actives 2.8% (n = 360,000); note: series mostly up to about 57 µM; % is set by controls: 0 for no effect and ±100 for the full control effect; nearly all actives have a fitted effect of over 65% in size
# HP1b binding inh: HP1-beta chromodomain-methylated histone interaction inhibition. P83916. AlphaScreen HP1-beta / biotin-H3K9me3 peptide binding. AID 540317. Potency, µM (doses to about 114 µM), for the others: top-dose activity change, negative = inhibition, most hits filed as inhibitors. actives 0.56% (n = 390,000); note: nearly all actives have a fitted effect of over 70% in size
# Target sequence (P83916 whole entry, looked up): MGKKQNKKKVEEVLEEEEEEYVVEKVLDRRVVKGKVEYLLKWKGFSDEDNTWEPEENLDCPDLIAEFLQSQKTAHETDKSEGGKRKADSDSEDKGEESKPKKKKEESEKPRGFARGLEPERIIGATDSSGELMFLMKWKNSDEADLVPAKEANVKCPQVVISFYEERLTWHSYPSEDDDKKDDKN
#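 Compound inhibition of the preformed complex between 50 nM HP1-beta and 50 nM biotinylated H3K9me3 peptide was read by AlphaScreen. Buffer was PBS pH 7.4 with 0.01% Tween-20. Incubations ran 30 min at room temperature, with 10 ug/mL donor/acceptor beads.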
# * = called active by the depositor; ? = inconclusive; / = no result shown; [ ] = another dose, or the depositor's remark. Calls come from the whole dose curve; as a rule, active = well fitted curve in the direction sought with a large enough effect; inconclusive = small, poorly fitted or top-dose-only effect, or another doubt; inactive = no such curve, though single readings can be large; an effect the other way counts as inactive or inconclusive. Potency is the fitted concentration of half-maximal effect.
SMILES,G9a block,JMJD2A Tudor,BAZ2B inh,VDR inh,PLK1 PBD inh,HP1b binding inh
CCOc1ccccc1N(C)C(=O)c1sc2nc3n(c(=O)c2c1C)CCCC3,?,-21%,50µM*,2%,/,97%
C#Cc1ccc([C@H]2C=C(C(=O)N3CCOCC3)O[C@@H](OCc3ccc(CO)cc3)C2)cc1,-14%[59 µM],-18%,-11%,3%,-10%,33%
COc1ccc(NC(=O)CN(C)C(=O)c2cc(-c3ccccc3)nc3ccccc23)cc1,-7%[59 µM],-30%,2%,-10%,3%,3%
O=C(O)c1ccc(NC(=S)NC(=O)c2cncc(Br)c2)cc1,40µM*,-8%,?,-4%,-29%,-1%
Cc1ccc(-n2c(SCC(N)=O)nnc2-c2cnccn2)cc1,3%,4%,-3%,8%,-2%,47%
S=C(NCCCc1cnc[nH]1)NCCCN(CCc1ccccc1)c1ccc(Br)cn1,/,56µM*,/,-7%,/,?
CC(C)NC(=O)N(C)C[C@H]1Oc2ccc(NC(=O)NC3CCCCC3)cc2C(=O)N([C@H](C)CO)C[C@@H]1C,/,-17%,/,9%,-1%,19%
C/C(=N\Nc1ccc(C)c(Cl)c1)c1cccnc1,11µM*,-17%,-38%,-10%,-6%,45%
CCOC(=O)C(Oc1ccc2c(-c3ccccc3)cc(=O)oc2c1C)c1ccccc1 (stereo not given),33%[59 µM],1%,5%,?,4%,38%
Cc1cccc(OCCn2cnc(Cl)c2Cl)c1,-44%,-19%,28µM*,0%,-5%,-19%
O=C1Nc2ccccc2/C1=N\N=C\C1=C(N2CCOCC2)C(=C\c2ccccc2)/CC1,?,/,7.1µM*,/,/,/
CC(C)Nc1nc(Nc2ccc(F)cc2)c2sccc2n1,/,/,/,/,-6%,/
COc1cc2ccccc2cc1C(=O)N(CCN(C)C)c1nc2c(C)cccc2s1,13µM*,?,?,-17%,-25%,11%
NC(=O)C1=C(c2ccccc2)c2ccccc2C1=O,/,-13%,/,40µM*,4.2µM*,2%[57 µM]
COC(=O)c1ccc(N2CCN(CC(=O)c3ccc(-c4ccccc4)cc3)CC2)c([N+](=O)[O-])c1,45µM*,-27%,-36%[57.1 µM],-3%,-27%,12%
COc1ccc(-c2nc(-c3cccc(C)c3)nc(N3CCN(C)CC3)c2C#N)cc1,79µM*,-19%,-7%[57.1 µM],29%,-2%,9%
COc1ccc(CNCCC(c2ccc(OC(C)C)cc2)c2ccccc2OC)cc1 (stereo not given),-6%[2.33 µM],-31%,?,-12%,-12%,9%
Cc1cccc(N2CCN(C(=O)CN3CCOc4ccccc43)CC2C)c1 (stereo not given),50µM*,?,?,-26%,-10%,-15%
CCc1ccc(CNC(=O)C(CC)n2nc(C)c3c(C)n(-c4ccccc4)nc3c2=O)cc1 (stereo not given),9%[59 µM],-17%,14%,8%,/,47%
CC(C)(C)c1ccc(OCCCC(=O)Nc2ccc(S(N)(=O)=O)cc2)cc1,-9%,-11%,3%,-7%,-8%,10%
c1ccc(-c2csc(NC3CCCCC3)n2)cc1,50µM*,-23%,-30%,-5%,-16%,-12%
CCOC(=O)N1CCN(C(=O)CSc2ccccc2)CC1,-18%[59 µM],10%,2%,-9%,15µM*,44%
O=C(NCc1ccccc1Br)c1ccncc1,5%,-12%,-22%,19%,-2%,29%
COc1ccccc1N1CCN(C(=O)CSc2nc3ccccc3[nH]2)CC1,7.9µM*,-7%,-4%,-6%,-8%,4%
CC(=O)NCCOc1cccc(OCCNC(C)=O)c1,11%[59 µM],-14%,7%,-11%,-1%,35%
C#CCOCCOCCOCCNc1nc(N2CCN(C(=O)[C@H](CC(N)=O)n3cc([C@@H](N)CC(N)=O)nn3)CC2)nc(N2CCN(C(=O)[C@H](CC(N)=O)n3cc([C@@H](N)CC(N)=O)nn3)CC2)n1,/,25µM*,/,7%,-4%,41%
CCOC(=O)c1c(NC(=O)CSc2nnc(-c3ccncc3)n2Cc2ccco2)sc(C(C)=O)c1C,/,-14%,/,-15%,-8%,11%
